# Test results as given in PubChem BioAssay.
# Results filed as inconclusive are left out. Active and inactive are the calls of the source.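 Rule for the calls, unless noted: active = normalized viability below 100% at a tested concentration; inactive = the rest.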
# Assays:
# [1] = viability loss in pontine glioma line – cell-based, SU-DIPG-XVII, MIPE5.0, CellTiter-Glo, qHTS, dose response (AID 1347060; cut-off not given, nearly all actives have AC50 up to about 26 µM;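 for AC50: cells exposed to compound for 48 hours before viability readout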); settings: CellTiter-Glo ATP luminescence
# [2] = viability loss in pontine glioma line – cell-based, SU-DIPG-XIII, MIPE4.0, CellTiter-Glo, qHTS, dose response (AID 1347061; cut-off not given, nearly all actives have AC50 up to about 37 µM;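 note: cells exposed to compound for 48 hours before readout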); settings: CellTiter-Glo ATP luminescence
# [3] = viability loss in pontine glioma line – cell-based, JHH-DIPG-1, MIPE4.0, CellTiter-Glo, qHTS, dose response (AID 1347062; cut-off not given, nearly all actives have AC50 up to about 27 µM;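 for AC50: cells exposed to compound for two days before readout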); settings: JHH-DIPG-1 viability, CellTiter-Glo ATP luminescence
# [4] = viability loss in pontine glioma line – cell-based, SU-DIPG-XIII, MIPE5.0, CellTiter-Glo, qHTS, dose response (AID 1347064; cut-off not given, nearly all actives have AC50 up to about 23 µM;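 for AC50: cells exposed to compound for 48 hours before the viability read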); settings: CellTiter-Glo ATP luminescence
# [5] = viability loss in pontine glioma line – cell-based, SU-DIPG-XXV, MIPE5.0, CellTiter-Glo, qHTS, dose response (AID 1347065; cut-off not given, nearly all actives have AC50 up to about 26 µM;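 note: cells exposed to compound for 48 hours before ATP readout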); settings: CellTiter-Glo ATP luminescence
# [6] = growth inhibition of DIPG cells – cell-based, MIPE4.0 library, CellTiter-Glo luminescence, qHTS (AID 1347066; cut-off not given, nearly all actives have AC50 up to about 30 µM;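 note: cells exposed to compound for 48 hours before readout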); settings: SU-DIPG-VI viability, CellTiter-Glo ATP luminescence
# [7] = JHH-DIPG-1 glioma cell viability, MIPE5.0 library, CellTiter-Glo luminescence, qHTS (AID 1347067; cut-off not given, nearly all actives have AC50 up to about 26 µM;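 note: cells exposed to compound for 48 hours before readout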); settings: JHH-DIPG-1 glioma viability, CellTiter-Glo ATP luminescence
# [8] = viability loss with induced miR-34 in A549 – imaging, A549 dox-inducible miR-34, nuclei and caspase counts, primary screen (AID 1347080;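 active = compounds whose cell count with miR-34 switched on is under 0.7 times the count with it off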); settings: A549 miR-34 inducible, Hoechst nuclei count, 48 h
# [9] = compounds altering HSF1 focus formation in cells – imaging, Selleck Cancer Library (AID 1347162; in the data active = plate-normalised HSF1 focus index below about 0.46); settings: human cells, HSF1 nuclear foci imaging, at 10 µM; SSMD: measured here: HSF1 foci SSMD mean; cell count: measured here: cell number; plate-normalised HSF1 focus index: stronger effect = lower value
# [10] = MELAS cybrid and Rieske KO viability enhancers – cell-based, MELAS cybrids, Rieske KO mouse fibroblasts, CellTiter-Glo, primary screen (AID 1508586;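 active = mean z-score across replicates of 1.96 or higher in either the MELAS or the Rieske mutant cell line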;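 note: z relative to plate mean and SD of compound and empty wells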); settings: low glucose
# [11] = drug combination growth inhibition, ovarian cancer – cell-based, oncology-focused library, rucaparib conditional, profiling panel (AID 1508598); settings: patient-derived ovarian cancer cells, CellTiter-Glo viability, 144 h, stronger effect = lower value
# [12] = growth inhibition of DIPG cells – cell-based, MIPE5.0 library, qHTS (AID 1347068; cut-off not given, nearly all actives have IC50 up to about 30 µM); settings: SU-DIPG-XXV viability
smiles,measurement,setting,value
Cn1cnc2c(F)c(Nc3ccc(Br)cc3Cl)c(C(=O)NOCCO)cc21,AC50,[1],4.17 µM (active)
same,AC50,[2],10.5 µM (active)
same,AC50,[3],9.35 µM (active)
same,AC50,[4],5.9 µM (active)
same,AC50,[5],4.68 µM (active)
same,outcome,[6],inactive
same,AC50,[7],0.833 µM (active)
same,fold change,"[8]; stronger effect = lower value, cell number ratio, induced over uninduced",1.01 (inactive)
same,fold change,[8]; measured here: relative caspase fold change +Dox/-Dox,0.759
same,cell count,"[8]; measured here: total cells with miR-34 induction, stronger effect = lower value",3770
same,cell count,[8]; measured here: total cells without miR-34 induction,3730
same,SSMD,[9],2.54
same,cell count,[9],7320
same,plate-normalised HSF1 focus index,[9],1.09 (inactive)
same,z-score,"[10]; MELAS cybrid survival, CellTiter-Glo 48 h, stronger effect = higher value",-0.103 (inactive)
same,z-score,"[10]; Rieske KO mouse fibroblast survival, CellTiter-Glo 72 h",-0.489
same,viability,"[11]; at 0.000305 µM, OCI-C5x cells, with rucaparib 10 µM, 100% = cells with rucaparib alone",105% (inactive)
same,viability,"[11]; at 0.000305 µM, OCI-C5x cells, without rucaparib",106% (inactive)
same,viability,"[11]; at 0.000305 µM, OCI-P5x cells, with rucaparib 20 µM, 100% = cells with rucaparib alone",80.8% (active)
same,viability,"[11]; at 0.000305 µM, OCI-P5x cells, without rucaparib",84.9% (active)
same,viability,"[11]; at 0.00122 µM, OCI-C5x cells, with rucaparib 10 µM, 100% = cells with rucaparib alone",104% (inactive)
same,viability,"[11]; at 0.00122 µM, OCI-C5x cells, without rucaparib",92.6% (active)
same,viability,"[11]; at 0.00122 µM, OCI-P5x cells, with rucaparib 20 µM, 100% = cells with rucaparib alone",81.4% (active)
same,viability,"[11]; at 0.00122 µM, OCI-P5x cells, without rucaparib",82.8% (active)
same,viability,"[11]; at 0.00488 µM, OCI-C5x cells, with rucaparib 10 µM, 100% = cells with rucaparib alone",101% (inactive)
same,viability,"[11]; at 0.00488 µM, OCI-C5x cells, without rucaparib",93.7% (active)
same,viability,"[11]; at 0.00488 µM, OCI-P5x cells, with rucaparib 20 µM, 100% = cells with rucaparib alone",70.3% (active)
same,viability,"[11]; at 0.00488 µM, OCI-P5x cells, without rucaparib",75.1% (active)
same,viability,"[11]; at 0.0195 µM, OCI-C5x cells, with rucaparib 10 µM, 100% = cells with rucaparib alone",110% (inactive)
same,viability,"[11]; at 0.0195 µM, OCI-C5x cells, without rucaparib",92.3% (active)
same,viability,"[11]; at 0.0195 µM, OCI-P5x cells, with rucaparib 20 µM, 100% = cells with rucaparib alone",56.4% (active)
same,viability,"[11]; at 0.0195 µM, OCI-P5x cells, without rucaparib",70.1% (active)
same,viability,"[11]; at 0.0781 µM, OCI-C5x cells, with rucaparib 10 µM, 100% = cells with rucaparib alone",102% (inactive)
same,viability,"[11]; at 0.0781 µM, OCI-C5x cells, without rucaparib",83.8% (active)
same,viability,"[11]; at 0.0781 µM, OCI-P5x cells, with rucaparib 20 µM, 100% = cells with rucaparib alone",53.5% (active)
same,viability,"[11]; at 0.0781 µM, OCI-P5x cells, without rucaparib",65.2% (active)
same,viability,"[11]; at 0.313 µM, OCI-C5x cells, with rucaparib 10 µM, 100% = cells with rucaparib alone",104% (inactive)
same,viability,"[11]; at 0.313 µM, OCI-C5x cells, without rucaparib",80.4% (active)
same,viability,"[11]; at 0.313 µM, OCI-P5x cells, with rucaparib 20 µM, 100% = cells with rucaparib alone",43.6% (active)
same,viability,"[11]; at 0.313 µM, OCI-P5x cells, without rucaparib",59.6% (active)
same,viability,"[11]; at 1.25 µM, OCI-C5x cells, with rucaparib 10 µM, 100% = cells with rucaparib alone",84% (active)
same,viability,"[11]; at 1.25 µM, OCI-C5x cells, without rucaparib",82.2% (active)
same,viability,"[11]; at 1.25 µM, OCI-P5x cells, with rucaparib 20 µM, 100% = cells with rucaparib alone",38.2% (active)
same,viability,"[11]; at 1.25 µM, OCI-P5x cells, without rucaparib",61.5% (active)
same,viability,"[11]; at 5 µM, OCI-C5x cells, with rucaparib 10 µM, 100% = cells with rucaparib alone",49.5% (active)
same,viability,"[11]; at 5 µM, OCI-C5x cells, without rucaparib",51.1% (active)
same,viability,"[11]; at 5 µM, OCI-P5x cells, with rucaparib 20 µM, 100% = cells with rucaparib alone",25.6% (active)
same,viability,"[11]; at 5 µM, OCI-P5x cells, without rucaparib",32.7% (active)
CC(=O)OCCN1C(=O)c2c(C)nc3ccc(S(=O)(=O)N4CCOCC4)cc3c2C1=O,outcome,[1],inactive
same,outcome,[2],inactive
same,outcome,[3],inactive
same,outcome,[4],inactive
same,outcome,[5],inactive
same,outcome,[6],inactive
same,outcome,[7],inactive
same,outcome,[12],inactive
same,SSMD,[9],2.02
same,cell count,[9],7180
same,plate-normalised HSF1 focus index,[9],1.12 (inactive)
